# PMC7862700, “An all-to-all approach to the identification of sequence-specific readers for epigenetic DNA modifications on cytosine”
# What was measured:
# Assay in all cases: DAPPL (digital affinity profiling via proximity ligation, sequencing); 10 mM Tris-HCl pH 7.5, 50 mM NaCl, 1 mM DTT, 4% glycerol, room temperature, 30 min; GST-TFs on glutathione beads, 16-mer random dsDNA library, 0.1% formaldehyde crosslink after washing; high values mean tight binding
# Conditions in all cases: protein: recombinant; tags: N-terminal GST; dsDNA, one strand shown
# ELK1 = biological target: T1, ELK1 (Homo sapiens, UniProt P19419 1-428)
# T1 sequence: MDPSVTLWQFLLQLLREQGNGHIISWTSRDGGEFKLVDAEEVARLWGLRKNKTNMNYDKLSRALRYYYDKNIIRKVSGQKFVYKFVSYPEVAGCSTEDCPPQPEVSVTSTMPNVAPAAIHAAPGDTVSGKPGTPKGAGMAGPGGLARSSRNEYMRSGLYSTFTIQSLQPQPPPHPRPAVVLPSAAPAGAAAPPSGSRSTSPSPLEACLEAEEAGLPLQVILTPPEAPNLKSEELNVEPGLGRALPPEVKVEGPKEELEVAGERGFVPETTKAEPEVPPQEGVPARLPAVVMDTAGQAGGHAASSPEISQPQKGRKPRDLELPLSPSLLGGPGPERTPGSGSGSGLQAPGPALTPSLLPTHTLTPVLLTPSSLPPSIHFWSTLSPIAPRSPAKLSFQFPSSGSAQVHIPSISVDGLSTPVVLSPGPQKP
# Outline: (§1)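 Yeast served to express human transcription factors as GST fusions, which were then captured on glutathione beads and labelled with DNA barcodes. Pooled with a tag-only sample, they were incubated with 200 nmole of a 16-mer random double-stranded DNA library for 30 min at room temperature in Tris/NaCl/DTT/glycerol buffer, washed, crosslinked with 0.1% formaldehyde, ligated by proximity, amplified by PCR and sequenced. Dividing each hexamer's read frequency for a factor by its frequency for the tag-only sample gives the binding signal.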
# GABPA = biological target: T2, GABPA (Homo sapiens, UniProt Q06546 1-454)
# T2 sequence: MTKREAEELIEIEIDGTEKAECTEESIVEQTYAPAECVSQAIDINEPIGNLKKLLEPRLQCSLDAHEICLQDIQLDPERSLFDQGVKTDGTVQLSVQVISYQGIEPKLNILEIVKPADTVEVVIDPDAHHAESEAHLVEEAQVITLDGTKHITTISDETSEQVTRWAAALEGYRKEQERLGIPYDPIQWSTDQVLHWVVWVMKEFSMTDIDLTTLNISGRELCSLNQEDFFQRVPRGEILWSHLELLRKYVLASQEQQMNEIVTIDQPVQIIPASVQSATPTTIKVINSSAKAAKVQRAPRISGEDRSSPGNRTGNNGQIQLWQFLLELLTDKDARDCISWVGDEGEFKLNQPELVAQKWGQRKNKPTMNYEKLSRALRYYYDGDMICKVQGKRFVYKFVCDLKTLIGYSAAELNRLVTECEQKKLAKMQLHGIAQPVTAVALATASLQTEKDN
# Outline: as §1
# ELF1 = ELF1 (Homo sapiens, UniProt P32519 1-619)
# Sequence of ELF1 (P32519 whole entry): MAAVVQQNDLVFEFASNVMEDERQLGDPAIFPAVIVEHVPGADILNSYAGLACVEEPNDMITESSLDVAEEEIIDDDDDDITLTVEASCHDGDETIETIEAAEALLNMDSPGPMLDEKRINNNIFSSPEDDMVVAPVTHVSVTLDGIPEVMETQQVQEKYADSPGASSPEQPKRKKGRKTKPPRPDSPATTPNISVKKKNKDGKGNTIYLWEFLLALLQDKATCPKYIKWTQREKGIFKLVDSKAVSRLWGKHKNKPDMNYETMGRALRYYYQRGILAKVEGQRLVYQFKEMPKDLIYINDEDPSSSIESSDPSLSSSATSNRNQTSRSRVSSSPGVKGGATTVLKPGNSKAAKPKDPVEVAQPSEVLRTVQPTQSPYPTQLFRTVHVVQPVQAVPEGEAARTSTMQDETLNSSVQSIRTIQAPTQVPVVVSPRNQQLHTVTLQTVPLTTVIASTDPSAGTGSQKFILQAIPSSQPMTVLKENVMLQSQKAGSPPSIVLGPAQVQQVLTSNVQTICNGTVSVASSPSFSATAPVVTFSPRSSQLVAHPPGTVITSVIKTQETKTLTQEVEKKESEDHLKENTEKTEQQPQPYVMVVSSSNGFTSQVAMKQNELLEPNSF
# Outline: as §1
# SPIB = SPIB (Homo sapiens, UniProt Q01892 1-262)
# Sequence of SPIB (Q01892 whole entry): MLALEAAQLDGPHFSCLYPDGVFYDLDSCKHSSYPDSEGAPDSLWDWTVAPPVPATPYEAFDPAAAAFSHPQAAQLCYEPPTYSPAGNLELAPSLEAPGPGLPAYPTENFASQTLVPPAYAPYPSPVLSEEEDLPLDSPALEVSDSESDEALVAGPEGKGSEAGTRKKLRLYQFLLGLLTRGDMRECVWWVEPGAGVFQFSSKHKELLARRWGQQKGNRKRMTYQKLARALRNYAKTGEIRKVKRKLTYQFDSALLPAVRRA
# Outline: as §1
# FEV = biological target: T3, FEV (Homo sapiens, UniProt Q99581 1-238)
# T3 sequence: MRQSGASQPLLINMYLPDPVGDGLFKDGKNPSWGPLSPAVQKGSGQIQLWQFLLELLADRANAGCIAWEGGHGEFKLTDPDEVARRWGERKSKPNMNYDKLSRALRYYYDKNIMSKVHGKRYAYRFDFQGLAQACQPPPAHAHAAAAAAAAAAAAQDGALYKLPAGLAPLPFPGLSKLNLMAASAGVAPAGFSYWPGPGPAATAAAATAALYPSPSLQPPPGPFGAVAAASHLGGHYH
# Outline: as §1
# ETV5 = ETV5 (Homo sapiens, UniProt P41161 1-510)
# Sequence of ETV5 (P41161 whole entry): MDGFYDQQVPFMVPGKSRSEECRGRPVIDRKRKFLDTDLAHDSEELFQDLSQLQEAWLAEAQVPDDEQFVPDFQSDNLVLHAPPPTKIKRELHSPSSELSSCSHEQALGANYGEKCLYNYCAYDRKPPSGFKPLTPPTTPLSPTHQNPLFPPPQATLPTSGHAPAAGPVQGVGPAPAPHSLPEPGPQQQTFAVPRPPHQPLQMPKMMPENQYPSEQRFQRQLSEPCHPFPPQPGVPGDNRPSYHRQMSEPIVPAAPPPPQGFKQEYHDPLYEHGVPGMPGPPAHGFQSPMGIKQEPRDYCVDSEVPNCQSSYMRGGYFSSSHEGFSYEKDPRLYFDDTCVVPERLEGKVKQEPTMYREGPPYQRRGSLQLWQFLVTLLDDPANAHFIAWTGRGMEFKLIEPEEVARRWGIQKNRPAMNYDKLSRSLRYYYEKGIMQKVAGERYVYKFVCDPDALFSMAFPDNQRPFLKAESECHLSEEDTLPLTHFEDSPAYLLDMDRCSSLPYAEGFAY
# Outline: as §1
# ELF4 = ELF4 (Homo sapiens, UniProt Q99607 1-663)
# Sequence of ELF4 (Q99607 whole entry): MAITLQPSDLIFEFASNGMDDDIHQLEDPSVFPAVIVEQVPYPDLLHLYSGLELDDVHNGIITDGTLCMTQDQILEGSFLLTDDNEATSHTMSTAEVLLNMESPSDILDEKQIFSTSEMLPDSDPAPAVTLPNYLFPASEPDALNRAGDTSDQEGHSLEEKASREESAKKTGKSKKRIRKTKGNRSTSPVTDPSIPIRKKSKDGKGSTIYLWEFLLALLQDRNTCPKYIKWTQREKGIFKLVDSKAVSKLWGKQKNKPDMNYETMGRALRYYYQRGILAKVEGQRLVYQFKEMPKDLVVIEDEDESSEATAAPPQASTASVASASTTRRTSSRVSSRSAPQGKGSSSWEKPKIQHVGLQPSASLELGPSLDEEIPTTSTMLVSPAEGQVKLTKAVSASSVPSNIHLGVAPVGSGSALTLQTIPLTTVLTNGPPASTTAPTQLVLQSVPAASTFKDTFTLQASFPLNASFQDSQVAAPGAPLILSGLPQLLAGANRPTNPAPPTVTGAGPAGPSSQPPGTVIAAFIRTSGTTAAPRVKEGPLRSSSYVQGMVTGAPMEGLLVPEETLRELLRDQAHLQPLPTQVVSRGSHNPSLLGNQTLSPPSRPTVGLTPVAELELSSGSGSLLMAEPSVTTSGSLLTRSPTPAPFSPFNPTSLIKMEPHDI
# Outline: as §1
# ELK4 = biological target: T4, ELK4 (Homo sapiens, UniProt P28324-2 1-405)
# T4 sequence: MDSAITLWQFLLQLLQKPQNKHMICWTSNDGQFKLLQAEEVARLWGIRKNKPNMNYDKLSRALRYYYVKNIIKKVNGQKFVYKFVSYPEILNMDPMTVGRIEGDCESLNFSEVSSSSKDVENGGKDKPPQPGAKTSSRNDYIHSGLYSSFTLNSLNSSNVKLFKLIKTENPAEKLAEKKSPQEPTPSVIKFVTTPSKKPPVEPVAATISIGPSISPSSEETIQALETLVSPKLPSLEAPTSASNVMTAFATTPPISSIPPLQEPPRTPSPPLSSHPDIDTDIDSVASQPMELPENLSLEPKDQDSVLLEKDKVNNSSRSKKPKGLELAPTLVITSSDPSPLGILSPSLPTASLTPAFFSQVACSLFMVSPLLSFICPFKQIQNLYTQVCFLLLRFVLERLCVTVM
# Outline: as §1
# ETV2 = biological target: T5, ETV2 (Homo sapiens, UniProt O00321 1-342)
# T5 sequence: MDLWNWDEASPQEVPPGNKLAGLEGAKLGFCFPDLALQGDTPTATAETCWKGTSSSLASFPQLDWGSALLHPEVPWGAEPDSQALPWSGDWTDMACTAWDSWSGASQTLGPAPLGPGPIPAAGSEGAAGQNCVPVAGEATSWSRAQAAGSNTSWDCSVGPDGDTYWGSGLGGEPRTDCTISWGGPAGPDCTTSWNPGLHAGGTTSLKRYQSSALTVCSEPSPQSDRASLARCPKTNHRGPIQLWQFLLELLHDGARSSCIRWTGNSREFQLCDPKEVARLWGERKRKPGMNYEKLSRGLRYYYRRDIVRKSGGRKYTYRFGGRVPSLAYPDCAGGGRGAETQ
# Outline: as §1
# ETV1 = ETV1 (Homo sapiens, UniProt P50549 1-477)
# Sequence of ETV1 (P50549 whole entry): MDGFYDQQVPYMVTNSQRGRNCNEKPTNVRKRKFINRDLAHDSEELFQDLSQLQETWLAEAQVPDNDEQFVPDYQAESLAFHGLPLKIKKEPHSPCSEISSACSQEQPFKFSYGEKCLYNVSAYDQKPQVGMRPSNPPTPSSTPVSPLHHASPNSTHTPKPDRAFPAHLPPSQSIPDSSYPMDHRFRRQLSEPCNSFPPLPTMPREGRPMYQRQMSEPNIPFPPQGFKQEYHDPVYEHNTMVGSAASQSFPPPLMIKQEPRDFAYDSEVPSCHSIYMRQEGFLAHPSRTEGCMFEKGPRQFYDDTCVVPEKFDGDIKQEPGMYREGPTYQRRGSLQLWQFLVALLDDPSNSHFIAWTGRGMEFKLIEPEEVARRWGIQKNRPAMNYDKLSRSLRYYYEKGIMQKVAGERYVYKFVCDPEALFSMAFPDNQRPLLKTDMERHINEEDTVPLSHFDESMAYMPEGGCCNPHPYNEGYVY
# Outline: as §1
# ERF = biological target: T6, ERF (Homo sapiens, UniProt P50548 1-548)
# T6 sequence: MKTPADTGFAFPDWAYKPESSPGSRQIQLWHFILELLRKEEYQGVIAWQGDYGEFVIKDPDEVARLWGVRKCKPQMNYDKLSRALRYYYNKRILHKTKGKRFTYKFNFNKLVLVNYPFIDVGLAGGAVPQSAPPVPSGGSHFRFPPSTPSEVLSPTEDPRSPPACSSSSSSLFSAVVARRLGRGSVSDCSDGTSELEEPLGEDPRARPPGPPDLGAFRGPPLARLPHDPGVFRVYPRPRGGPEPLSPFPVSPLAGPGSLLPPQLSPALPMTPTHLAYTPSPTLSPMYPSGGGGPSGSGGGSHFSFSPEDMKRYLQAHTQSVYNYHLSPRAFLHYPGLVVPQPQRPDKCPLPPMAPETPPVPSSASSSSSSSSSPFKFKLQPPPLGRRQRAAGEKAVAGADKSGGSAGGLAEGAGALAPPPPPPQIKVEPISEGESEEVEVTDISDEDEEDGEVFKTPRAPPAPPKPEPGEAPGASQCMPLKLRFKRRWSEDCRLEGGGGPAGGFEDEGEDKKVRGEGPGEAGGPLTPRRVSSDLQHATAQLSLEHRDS
# Outline: as §1
# ETV3L = biological target: T7, ETV3L (Homo sapiens, UniProt Q6ZN32 1-361)
# T7 sequence: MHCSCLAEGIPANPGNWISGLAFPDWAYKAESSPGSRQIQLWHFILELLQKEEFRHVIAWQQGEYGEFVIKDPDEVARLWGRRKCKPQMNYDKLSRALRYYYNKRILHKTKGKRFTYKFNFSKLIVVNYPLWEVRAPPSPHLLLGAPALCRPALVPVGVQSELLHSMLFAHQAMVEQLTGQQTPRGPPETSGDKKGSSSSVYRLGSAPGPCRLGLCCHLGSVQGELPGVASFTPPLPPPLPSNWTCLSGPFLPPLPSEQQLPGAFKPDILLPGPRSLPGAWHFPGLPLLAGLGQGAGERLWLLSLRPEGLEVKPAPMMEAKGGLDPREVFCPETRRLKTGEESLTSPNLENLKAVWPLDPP
# Outline: as §1
# ETS2 = biological target: T8, ETS2 (Homo sapiens, UniProt P15036 1-469)
# T8 sequence: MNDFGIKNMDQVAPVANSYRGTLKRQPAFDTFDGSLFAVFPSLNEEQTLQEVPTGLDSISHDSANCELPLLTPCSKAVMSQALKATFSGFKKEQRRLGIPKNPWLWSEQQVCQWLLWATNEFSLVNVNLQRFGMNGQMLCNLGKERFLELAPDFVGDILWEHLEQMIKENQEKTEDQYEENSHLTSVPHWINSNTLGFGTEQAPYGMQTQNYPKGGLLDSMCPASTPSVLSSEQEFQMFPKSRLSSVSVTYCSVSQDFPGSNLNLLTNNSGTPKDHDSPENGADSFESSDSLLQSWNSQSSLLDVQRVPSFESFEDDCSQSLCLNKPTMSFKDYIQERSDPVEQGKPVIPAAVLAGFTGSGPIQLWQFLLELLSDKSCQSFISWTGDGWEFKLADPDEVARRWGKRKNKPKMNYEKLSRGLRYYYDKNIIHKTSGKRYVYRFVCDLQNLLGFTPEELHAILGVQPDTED
# Outline: as §1
sequence,measurement,setting,value
GCCTGA,binding signal,ELK1,"1.13 fold enrichment (6-mer frequency, TF over GST control)"
same,binding signal,GABPA,"1.11 fold enrichment (6-mer frequency, TF over GST control)"
same,binding signal,ELF1,"1.04 fold enrichment (6-mer frequency, TF over GST control)"
same,binding signal,SPIB,"1.09 fold enrichment (6-mer frequency, TF over GST control)"
same,binding signal,FEV,"1.1 fold enrichment (6-mer frequency, TF over GST control)"
same,binding signal,ETV5,"1.09 fold enrichment (6-mer frequency, TF over GST control)"
same,binding signal,ELF4,"1.06 fold enrichment (6-mer frequency, TF over GST control)"
same,binding signal,ELK4,"1.07 fold enrichment (6-mer frequency, TF over GST control)"
same,binding signal,ETV2,"1.03 fold enrichment (6-mer frequency, TF over GST control)"
same,binding signal,ETV1,"1.05 fold enrichment (6-mer frequency, TF over GST control)"
same,binding signal,ERF,"1.07 fold enrichment (6-mer frequency, TF over GST control)"
same,binding signal,ETV3L,"1.12 fold enrichment (6-mer frequency, TF over GST control)"
same,binding signal,ETS2,"1.02 fold enrichment (6-mer frequency, TF over GST control)"
